Test in all cases: log2 fold change, soluble protein after heating vs DMSO (PISA); higher = thermal stabilisation; K562 lysate, 10 uM; active = over 0.2 and 3.5 SD of the protein, either way, in both replicates (recomputed)
Compound in assay [1]: NCC(=O)Nc1ccc(-n2nc(C(F)(F)F)cc2-c2ccc3c(ccc4ccccc43)c2)cc1
The procedure, abridged: (§1)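 K562 pellets were dounce-homogenised in PBS pH 7.4 with 1 mM MgCl2, and the crude extract at 1 mg/mL protein was treated with 10 μM compound for 30 min. Aliquots were heated for 3 min across 48°C-58°C, pooled, and brought to 0.5% NP-40 at 4°C; soluble protein was the supernatant after 21,000xg for 90 min. Soluble protein was quantified by TMTpro 16plex LC-MS/MS with channel sums equalised, and reported as log2 fold change in thermal stability against DMSO controls, with values from duplicates.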

Compound in assay [2]: O=C(CCCCCCC(=O)Nc1ccccc1)NO [vorinostat]
In short, it runs like this:
as §1

Compound in assay [3]: O=C(O)c1ccc2c(c1)nc(Nc1cccc(Cl)c1)c1ccncc12 [silmitasertib]
In short, it runs like this: as §1

Compound in assay [4]: O=C1NC(=O)C(c2cnc3ccccn23)=C1c1cn2c3c(cc(F)cc13)CN(C(=O)N1CCCCC1)CC2
In short, it runs like this: as §1

Compound in assay [5]: c1cn2cc(-c3ccc4cn[nH]c4c3)nc(Nc3ccc(N4CCOCC4)cc3)c2n1 [entospletinib]
In short, it runs like this:
as §1

Of roughly 8,800 targets only a part is listed; those with a hit were picked by preference. About 0.5% of all pairs of compound and target were hits. Values without a mark were called inactive.

From the supplement of paper PMC10849652 come the findings set out here.

UniProt Q8N4N3, sequence (Q8N4N3 whole entry, looked up): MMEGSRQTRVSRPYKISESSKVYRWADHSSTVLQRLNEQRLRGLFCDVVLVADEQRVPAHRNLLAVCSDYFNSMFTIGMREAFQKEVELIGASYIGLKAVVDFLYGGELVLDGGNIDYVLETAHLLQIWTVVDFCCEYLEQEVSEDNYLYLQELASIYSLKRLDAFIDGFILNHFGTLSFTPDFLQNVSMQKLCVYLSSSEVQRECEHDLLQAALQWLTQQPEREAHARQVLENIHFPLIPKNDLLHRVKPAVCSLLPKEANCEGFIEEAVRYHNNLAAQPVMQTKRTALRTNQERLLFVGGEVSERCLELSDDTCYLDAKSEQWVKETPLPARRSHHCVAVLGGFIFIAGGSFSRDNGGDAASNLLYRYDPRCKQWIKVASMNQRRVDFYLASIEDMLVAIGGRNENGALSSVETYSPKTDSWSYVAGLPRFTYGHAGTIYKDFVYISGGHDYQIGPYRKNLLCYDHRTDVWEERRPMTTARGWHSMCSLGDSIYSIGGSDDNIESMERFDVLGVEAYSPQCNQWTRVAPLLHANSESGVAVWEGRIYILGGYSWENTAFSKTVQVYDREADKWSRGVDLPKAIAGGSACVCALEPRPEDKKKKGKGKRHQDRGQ
UniProt Q9H8H3, sequence (Q9H8H3 whole entry, looked up): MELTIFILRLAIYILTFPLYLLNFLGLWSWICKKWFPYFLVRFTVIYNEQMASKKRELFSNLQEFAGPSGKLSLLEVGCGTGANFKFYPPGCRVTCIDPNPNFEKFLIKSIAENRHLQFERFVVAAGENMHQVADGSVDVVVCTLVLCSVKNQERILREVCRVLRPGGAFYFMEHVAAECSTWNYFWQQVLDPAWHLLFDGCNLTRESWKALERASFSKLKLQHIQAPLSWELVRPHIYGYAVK
UniProt O14880, sequence (O14880 whole entry, looked up): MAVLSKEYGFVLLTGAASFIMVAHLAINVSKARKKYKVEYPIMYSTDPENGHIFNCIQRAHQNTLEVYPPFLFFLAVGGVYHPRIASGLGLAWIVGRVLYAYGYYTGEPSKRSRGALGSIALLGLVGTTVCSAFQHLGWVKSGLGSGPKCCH
UniProt O95202, sequence (O95202 whole entry, looked up): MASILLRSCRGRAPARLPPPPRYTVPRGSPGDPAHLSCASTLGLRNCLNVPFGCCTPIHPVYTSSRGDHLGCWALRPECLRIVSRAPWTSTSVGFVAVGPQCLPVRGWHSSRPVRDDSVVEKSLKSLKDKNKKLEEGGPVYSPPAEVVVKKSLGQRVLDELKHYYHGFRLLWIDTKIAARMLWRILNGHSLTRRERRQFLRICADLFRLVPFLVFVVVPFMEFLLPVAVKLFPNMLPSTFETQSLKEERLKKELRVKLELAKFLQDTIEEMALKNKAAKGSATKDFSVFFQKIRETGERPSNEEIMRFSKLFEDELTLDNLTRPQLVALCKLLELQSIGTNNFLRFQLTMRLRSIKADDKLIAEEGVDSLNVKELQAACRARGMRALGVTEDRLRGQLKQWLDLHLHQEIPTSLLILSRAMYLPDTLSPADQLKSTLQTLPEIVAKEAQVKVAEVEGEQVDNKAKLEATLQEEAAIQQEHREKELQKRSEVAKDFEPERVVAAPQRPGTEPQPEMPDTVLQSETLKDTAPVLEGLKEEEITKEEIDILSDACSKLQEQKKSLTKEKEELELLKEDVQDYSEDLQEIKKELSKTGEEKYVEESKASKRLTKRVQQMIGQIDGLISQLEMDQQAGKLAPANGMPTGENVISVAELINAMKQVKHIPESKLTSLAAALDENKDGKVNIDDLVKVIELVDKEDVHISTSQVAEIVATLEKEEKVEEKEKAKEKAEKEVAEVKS
UniProt O15021, sequence (O15021 whole entry, looked up): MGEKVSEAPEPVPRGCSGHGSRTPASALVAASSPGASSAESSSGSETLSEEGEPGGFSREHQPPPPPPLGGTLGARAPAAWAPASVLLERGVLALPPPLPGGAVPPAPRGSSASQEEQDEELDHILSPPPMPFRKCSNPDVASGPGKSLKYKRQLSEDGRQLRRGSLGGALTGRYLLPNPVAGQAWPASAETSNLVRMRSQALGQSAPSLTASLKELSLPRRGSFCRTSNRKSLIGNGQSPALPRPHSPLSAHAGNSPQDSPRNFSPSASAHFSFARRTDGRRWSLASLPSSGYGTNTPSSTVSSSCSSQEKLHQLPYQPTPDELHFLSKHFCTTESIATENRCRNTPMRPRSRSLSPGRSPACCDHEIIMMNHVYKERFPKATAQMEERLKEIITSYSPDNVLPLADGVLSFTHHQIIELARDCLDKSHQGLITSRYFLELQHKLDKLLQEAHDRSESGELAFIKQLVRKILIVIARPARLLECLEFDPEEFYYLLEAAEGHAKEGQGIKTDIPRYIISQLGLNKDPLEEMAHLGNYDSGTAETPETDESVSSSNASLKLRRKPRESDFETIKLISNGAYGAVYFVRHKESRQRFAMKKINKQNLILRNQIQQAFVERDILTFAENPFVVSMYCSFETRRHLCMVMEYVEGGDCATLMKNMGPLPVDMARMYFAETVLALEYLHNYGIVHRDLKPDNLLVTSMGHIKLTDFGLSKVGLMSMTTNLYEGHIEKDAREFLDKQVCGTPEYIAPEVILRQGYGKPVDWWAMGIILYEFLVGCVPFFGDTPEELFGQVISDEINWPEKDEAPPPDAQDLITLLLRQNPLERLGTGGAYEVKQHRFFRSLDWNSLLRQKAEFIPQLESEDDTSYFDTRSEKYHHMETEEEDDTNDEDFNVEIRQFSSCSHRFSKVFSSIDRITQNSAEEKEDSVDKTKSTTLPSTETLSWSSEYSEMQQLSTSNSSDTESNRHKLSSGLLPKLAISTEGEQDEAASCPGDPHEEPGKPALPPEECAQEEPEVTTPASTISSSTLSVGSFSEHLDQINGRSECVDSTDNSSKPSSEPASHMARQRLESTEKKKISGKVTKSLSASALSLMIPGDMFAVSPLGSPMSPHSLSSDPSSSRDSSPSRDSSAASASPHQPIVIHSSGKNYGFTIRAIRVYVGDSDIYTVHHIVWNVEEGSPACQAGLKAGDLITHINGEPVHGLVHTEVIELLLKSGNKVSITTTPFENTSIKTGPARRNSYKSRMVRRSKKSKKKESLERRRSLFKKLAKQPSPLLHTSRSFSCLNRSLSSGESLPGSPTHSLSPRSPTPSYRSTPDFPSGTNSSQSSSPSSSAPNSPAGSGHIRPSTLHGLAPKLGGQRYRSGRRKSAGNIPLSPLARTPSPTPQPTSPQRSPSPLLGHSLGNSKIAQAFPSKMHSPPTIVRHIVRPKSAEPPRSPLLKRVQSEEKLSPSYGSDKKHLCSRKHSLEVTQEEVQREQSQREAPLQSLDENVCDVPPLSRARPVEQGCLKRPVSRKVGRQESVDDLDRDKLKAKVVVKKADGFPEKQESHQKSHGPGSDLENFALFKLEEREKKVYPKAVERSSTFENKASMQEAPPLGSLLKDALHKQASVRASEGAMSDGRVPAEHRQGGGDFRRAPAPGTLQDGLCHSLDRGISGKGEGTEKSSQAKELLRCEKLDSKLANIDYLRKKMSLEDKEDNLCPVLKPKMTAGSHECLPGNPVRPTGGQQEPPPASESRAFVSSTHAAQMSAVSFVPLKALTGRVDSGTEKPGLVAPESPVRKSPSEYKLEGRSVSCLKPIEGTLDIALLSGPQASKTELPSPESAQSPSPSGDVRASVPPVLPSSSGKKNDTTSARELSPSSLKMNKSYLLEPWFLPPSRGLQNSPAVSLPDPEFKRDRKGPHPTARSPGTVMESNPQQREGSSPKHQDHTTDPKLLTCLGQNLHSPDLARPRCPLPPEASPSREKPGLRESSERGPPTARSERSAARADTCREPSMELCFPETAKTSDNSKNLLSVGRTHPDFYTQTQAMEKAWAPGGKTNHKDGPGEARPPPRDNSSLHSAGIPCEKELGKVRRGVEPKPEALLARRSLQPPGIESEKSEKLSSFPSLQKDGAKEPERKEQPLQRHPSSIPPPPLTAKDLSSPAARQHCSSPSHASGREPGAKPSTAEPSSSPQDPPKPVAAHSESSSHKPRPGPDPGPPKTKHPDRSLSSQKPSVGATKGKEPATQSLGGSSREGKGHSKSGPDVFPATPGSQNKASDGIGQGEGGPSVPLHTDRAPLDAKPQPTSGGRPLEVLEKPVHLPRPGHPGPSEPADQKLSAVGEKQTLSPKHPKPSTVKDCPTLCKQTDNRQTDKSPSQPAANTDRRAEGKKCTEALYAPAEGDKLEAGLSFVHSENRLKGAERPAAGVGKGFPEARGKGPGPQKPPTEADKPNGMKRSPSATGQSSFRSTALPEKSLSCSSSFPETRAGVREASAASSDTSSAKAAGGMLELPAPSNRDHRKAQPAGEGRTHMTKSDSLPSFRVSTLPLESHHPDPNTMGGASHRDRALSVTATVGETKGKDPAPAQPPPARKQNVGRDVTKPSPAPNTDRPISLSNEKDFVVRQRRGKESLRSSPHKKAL

With MGST3 (UniProt O14880), the log2 fold change in assay [1] was -0.025; in assay [2] it was 0.128; in assay [3] it was 0; in assay [4], 0.033; in assay [5] it was 0.041.

Take MRPL15 (UniProt Q9P015): the log2 fold change in assay [1] was 0.068; in assay [2] it was 0.137; in assay [3], -0.071; in assay [4] it was -0.02; in assay [5] it was -0.061.

For MRPL19 (UniProt P49406), the log2 fold change in assay [1] is 0; in assay [2] it was -0.311 (active); in assay [3], 0.012; in assay [4], 0.027; in assay [5] it was -0.054.

Turning to LAS1L (UniProt Q9Y4W2), the log2 fold change in assay [1] is -0.008; in assay [2], -0.397 (active); in assay [3], 0.01; in assay [4], -0.018; in assay [5], -0.075.

For the target LIG3 (UniProt P49916), the log2 fold change was -0.061 in assay [1]; -0.411 (active) in assay [2]; 0.018 in assay [3]; -0.012 in assay [4]; -0.004 in assay [5].

As for LETM1 (UniProt O95202), the log2 fold change is -0.041 in assay [1]; 0.084 in assay [2]; -0.021 in assay [3]; -0.006 in assay [4]; 0.009 in assay [5].

Regarding MAST4 (UniProt O15021), the log2 fold change in assay [1] is -0.073; in assay [2] it was -0.381; in assay [3], 0.281; in assay [4] it was -0.025; in assay [5], 0.018.

With METTL7A (UniProt Q9H8H3), the log2 fold change is 0.037 in assay [1]; 0.017 in assay [2]; -0.053 in assay [3]; 0.274 in assay [4]; -0.001 in assay [5].

Take KLHL36 (UniProt Q8N4N3): the log2 fold change in assay [1] was 0.059; in assay [2] it was -0.161; in assay [3], 0.082; in assay [4], -0.037; in assay [5], -0.006.
